# A number with no mark means an inactive call. Results filed as inconclusive are left out. Where a call stands in place of a potency, no number is given. Active and inactive are the calls of the source. The call rests on the fitted dose curve; in most records, active means well fitted curve in the direction sought with a large enough effect in the repeat runs; inconclusive means weak or mixed curves; inactive means no such curve, though single readings can be large; an effect the other way counts as inactive or inconclusive.
# Experiments:
# [1] = Human pregnane X receptor (PXR) small molecule agonists, qHTS cell viability counter screen (AID 1346977); further: nearly all actives have a fitted effect of over 50% in size; further: potency means the concentration at half of the fitted maximal effect
# How it was run: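 In each well, the PXR reporter HepG2 line was checked for viability: CellTiter-Fluor reagent added 23hr post-dosing, fluorescence read after 1hr incubation at 37C.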
# [2] = Caspase-3/7 induction in HepG2 cells by small molecules, qHTS assay (AID 1346978); further: nearly all actives have a fitted effect of over 15% in size; further: potency means the concentration at half of the fitted maximal effect
# How it was run: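 Wild-type HepG2 cells (2,000/well) were settled 5 h at 37 C, 5% CO2, then exposed to compounds in DMSO for 17 h. Caspase-3/7 activity was read by luminescence 30 min after adding Caspase-Glo 3/7 reagent at room temperature.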
# [3] = Caspase-3/7 induction in CHO-K1 cells by small molecules, qHTS cell viability counter screen (AID 1346979); further: nearly all actives have a fitted effect of over 35% in size; further: potency means the concentration at half of the fitted maximal effect
# How it was run: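 Following a 5hr settling period, CHO-K1 cells at 1,500 per well received DMSO-dissolved compounds. Cell viability was quantified 16hr later by CellTiter-Fluor fluorescence, measured after 1hr with reagent at 37C.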
# [4] = Caspase-3/7 induction in CHO-K1 cells by small molecules, qHTS assay (AID 1346980); further: nearly all actives have a fitted effect of over 15% in size
# How it was run: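 Wild-type cells were seeded at 1,500 per well and settled 5 hr at 37 C, 5% CO2, then exposed to DMSO-dissolved compounds for 17 hr. Caspase-Glo 3/7 reagent was added, and luminescence was read after 30min at room temperature.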
# [5] = Caspase-3/7 induction in HepG2 cells by small molecules, qHTS cell viability counter screen (AID 1346981); further: series mostly up to about 92 µM; nearly all actives have a fitted effect of over 30% in size
# How it was run: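 In this quantitative HTS counter screen, compounds delivered in DMSO were left on unmodified HepG2 cells for 16 hr at 37 C. Viability was then determined fluorometrically with CellTiter-Fluor, in parallel with caspase-3/7 induction in the same wells.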
# [6] = target: Nuclear receptor subfamily 1 group I member 2 (Homo sapiens) (UniProt O75469); test: Human pregnane X receptor (PXR) small molecule agonists, qHTS assay (AID 1346982); further: nearly all actives have a fitted effect of over 35% in size; further: potency means the concentration at half of the fitted maximal effect
# Nuclear receptor subfamily 1 group I member 2 (Homo sapiens), sequence (O75469 whole entry, looked up): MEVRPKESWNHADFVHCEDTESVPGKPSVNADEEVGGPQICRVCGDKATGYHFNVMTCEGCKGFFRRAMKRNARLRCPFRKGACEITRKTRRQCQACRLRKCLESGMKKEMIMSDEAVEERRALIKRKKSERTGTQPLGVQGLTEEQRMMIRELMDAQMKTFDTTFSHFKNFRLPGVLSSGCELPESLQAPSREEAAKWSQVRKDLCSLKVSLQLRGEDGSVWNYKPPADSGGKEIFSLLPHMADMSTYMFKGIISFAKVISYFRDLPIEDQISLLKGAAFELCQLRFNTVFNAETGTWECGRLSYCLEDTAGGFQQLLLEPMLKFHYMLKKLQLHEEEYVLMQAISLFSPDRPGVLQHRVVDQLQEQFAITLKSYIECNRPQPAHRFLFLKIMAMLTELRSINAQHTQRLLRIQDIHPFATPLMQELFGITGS
# How it was run: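 Reporter HepG2 cells expressing PXR-Luc are cultured in charcoal-stripped FBS (5%), treated with compounds for 24 hr at 37 C, and assayed by ONE-Glo luminescence after 30 min at room temperature.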
# [7] = target: Cytochrome P450 2D6 (Homo sapiens) (UniProt P10635); test: Cytochrome P450 Family 2 Subfamily D Member 6 (CYP2D6) small molecule antagonists: luciferase reporter qHTS assay (AID 1671196); further: nearly all actives have a fitted effect of over 50% in size; further: potency means the concentration at half of the fitted maximal effect; on activity change, negative = inhibition: series mostly up to about 120 µM
# Cytochrome P450 2D6 (Homo sapiens), sequence (P10635 whole entry, looked up): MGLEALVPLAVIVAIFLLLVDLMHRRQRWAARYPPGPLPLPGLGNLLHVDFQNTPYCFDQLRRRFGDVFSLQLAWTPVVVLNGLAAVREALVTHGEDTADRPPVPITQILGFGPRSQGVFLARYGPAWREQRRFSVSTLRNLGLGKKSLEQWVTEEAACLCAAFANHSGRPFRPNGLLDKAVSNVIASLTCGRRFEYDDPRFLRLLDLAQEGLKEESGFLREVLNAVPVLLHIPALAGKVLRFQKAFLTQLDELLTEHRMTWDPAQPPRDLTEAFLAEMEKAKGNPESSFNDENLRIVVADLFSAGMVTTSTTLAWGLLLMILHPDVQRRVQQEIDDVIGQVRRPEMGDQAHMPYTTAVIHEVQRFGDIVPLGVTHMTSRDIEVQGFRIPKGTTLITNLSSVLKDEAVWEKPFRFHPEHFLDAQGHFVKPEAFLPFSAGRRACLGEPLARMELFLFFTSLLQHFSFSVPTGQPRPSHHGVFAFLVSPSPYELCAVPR
# How it was run: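 Test chemicals meet CYP2D6 plus proluciferin substrate (10 min, RT); NADPH regenerating solution then drives turnover for 1 h. Detection reagent halts the reaction; luminescence measured after 20 min.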
# [8] = target: Cytochrome P450 2C9 (Homo sapiens) (UniProt P11712); test: Cytochrome P450 Family 2 Subfamily C Member 9 (CYP2C9) small molecule antagonists: luciferase reporter qHTS assay (AID 1671198); further: nearly all actives have a fitted effect of over 50% in size; further: potency means the concentration at half of the fitted maximal effect; on activity change, negative = inhibition: series mostly up to about 120 µM
# Cytochrome P450 2C9 (Homo sapiens), sequence (P11712 whole entry, looked up): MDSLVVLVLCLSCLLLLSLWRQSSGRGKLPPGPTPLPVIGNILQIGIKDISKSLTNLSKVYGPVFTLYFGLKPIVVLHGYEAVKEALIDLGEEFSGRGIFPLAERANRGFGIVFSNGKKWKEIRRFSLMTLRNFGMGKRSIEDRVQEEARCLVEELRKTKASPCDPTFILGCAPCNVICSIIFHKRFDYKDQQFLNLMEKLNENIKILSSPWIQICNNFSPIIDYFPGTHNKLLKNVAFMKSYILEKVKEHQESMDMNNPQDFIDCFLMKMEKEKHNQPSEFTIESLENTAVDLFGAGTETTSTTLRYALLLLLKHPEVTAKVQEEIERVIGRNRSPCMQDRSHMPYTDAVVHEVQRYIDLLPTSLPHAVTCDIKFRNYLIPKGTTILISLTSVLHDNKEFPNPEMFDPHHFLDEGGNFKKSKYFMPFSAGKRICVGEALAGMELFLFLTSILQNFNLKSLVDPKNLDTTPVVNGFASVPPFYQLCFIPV
# How it was run: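 CYP2C9 activity was measured with a P450-Glo proluciferin substrate. Enzyme–substrate mix was held with compound for 10 min at room temperature, then NADPH regeneration solution was added for 1 h at 37C. Luciferin product was read as luminescence.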
# [9] = target: Cytochrome P450 1A2 (Homo sapiens) (UniProt P05177); test: Cytochrome P450 Family 1 Subfamily A Member 2 (CYP1A2) small molecule antagonists: luciferase reporter qHTS assay (AID 1671199); further: nearly all actives have a fitted effect of over 50% in size; further: potency means the concentration at half of the fitted maximal effect; on activity change, negative = inhibition: series mostly up to about 120 µM
# Cytochrome P450 1A2 (Homo sapiens), sequence (P05177 whole entry, looked up): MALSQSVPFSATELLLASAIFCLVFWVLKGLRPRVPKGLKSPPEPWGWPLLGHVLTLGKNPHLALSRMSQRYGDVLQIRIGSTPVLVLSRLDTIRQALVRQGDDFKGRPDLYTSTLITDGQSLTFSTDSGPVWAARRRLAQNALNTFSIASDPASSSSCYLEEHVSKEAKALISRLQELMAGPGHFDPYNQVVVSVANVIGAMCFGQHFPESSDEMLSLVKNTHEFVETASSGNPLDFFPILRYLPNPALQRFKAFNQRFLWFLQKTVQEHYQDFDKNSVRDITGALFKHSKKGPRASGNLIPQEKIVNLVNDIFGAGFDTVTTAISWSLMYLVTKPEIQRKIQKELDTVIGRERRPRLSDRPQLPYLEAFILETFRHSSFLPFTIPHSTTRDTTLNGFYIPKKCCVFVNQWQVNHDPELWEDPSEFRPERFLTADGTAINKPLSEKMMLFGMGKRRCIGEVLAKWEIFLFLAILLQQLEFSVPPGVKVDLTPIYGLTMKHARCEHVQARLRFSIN
# How it was run: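 Steps: enzyme-substrate mix dispensed; test compounds and furafylline control pinned in; 10 min room temperature; NADPH regeneration solution added, 1 h; reaction stopped with luciferin detection reagent; luminescence read after 20 min.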
# [10] = target: Voltage-gated inwardly rectifying potassium channel KCNH2 (Homo sapiens) (UniProt Q12809); test: Human Ether-a-go-go-Related Gene (hERG) channel small molecule antagonists: fluorescence cell-based qHTS assay (AID 1671200); further: nearly all actives have a fitted effect of over 50% in size; further: potency means the concentration at half of the fitted maximal effect;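 on activity change, negative = inhibition: hERG-expressing U2OS cells given a thallium stimulus after FluxOR II dye loading; series mostly up to about 77 µM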
# Voltage-gated inwardly rectifying potassium channel KCNH2 (Homo sapiens), sequence (Q12809 whole entry, looked up): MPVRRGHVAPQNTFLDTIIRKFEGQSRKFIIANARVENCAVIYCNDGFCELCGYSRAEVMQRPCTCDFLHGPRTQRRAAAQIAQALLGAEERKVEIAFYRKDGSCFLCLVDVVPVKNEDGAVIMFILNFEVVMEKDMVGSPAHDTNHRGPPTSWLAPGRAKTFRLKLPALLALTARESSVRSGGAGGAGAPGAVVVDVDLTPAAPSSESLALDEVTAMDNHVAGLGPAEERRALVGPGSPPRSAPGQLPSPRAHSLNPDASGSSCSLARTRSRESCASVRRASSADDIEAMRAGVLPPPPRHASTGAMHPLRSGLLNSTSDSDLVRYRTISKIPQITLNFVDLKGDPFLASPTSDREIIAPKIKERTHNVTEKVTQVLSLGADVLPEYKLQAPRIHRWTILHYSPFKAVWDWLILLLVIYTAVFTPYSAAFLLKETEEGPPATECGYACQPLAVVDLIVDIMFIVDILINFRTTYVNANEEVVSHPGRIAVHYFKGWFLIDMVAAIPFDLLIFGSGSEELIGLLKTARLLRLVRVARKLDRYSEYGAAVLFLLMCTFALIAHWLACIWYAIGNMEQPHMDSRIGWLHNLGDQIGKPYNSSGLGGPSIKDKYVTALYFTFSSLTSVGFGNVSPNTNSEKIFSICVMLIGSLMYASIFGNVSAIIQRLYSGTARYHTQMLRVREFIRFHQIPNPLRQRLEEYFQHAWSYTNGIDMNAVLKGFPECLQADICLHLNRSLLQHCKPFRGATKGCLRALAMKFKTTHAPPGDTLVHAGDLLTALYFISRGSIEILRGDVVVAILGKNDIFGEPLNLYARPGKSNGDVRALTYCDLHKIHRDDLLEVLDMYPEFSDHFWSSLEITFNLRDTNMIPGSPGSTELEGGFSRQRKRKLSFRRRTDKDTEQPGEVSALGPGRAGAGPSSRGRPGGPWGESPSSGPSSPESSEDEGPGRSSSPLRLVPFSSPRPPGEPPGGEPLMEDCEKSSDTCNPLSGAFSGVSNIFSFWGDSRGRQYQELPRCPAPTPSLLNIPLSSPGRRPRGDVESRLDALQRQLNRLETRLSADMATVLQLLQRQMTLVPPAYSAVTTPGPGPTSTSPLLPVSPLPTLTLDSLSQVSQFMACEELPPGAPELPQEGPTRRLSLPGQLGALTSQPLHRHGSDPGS
# How it was run: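 In this thallium-flux screen, overnight-cultured U2OS cells bearing the channel are dye-loaded in darkness for an hour, rested 10 min at room temperature, and then monitored kinetically at 480/540 nm for two minutes post-stimulus.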
# [11] = target: Cytochrome P450 3A4 (Homo sapiens) (UniProt P08684); test: Cytochrome P450 Family 3 Subfamily A Member 4 (CYP3A4) small molecule antagonists: luciferase reporter qHTS assay (AID 1671201)
# Cytochrome P450 3A4 (Homo sapiens), sequence (P08684 whole entry, looked up): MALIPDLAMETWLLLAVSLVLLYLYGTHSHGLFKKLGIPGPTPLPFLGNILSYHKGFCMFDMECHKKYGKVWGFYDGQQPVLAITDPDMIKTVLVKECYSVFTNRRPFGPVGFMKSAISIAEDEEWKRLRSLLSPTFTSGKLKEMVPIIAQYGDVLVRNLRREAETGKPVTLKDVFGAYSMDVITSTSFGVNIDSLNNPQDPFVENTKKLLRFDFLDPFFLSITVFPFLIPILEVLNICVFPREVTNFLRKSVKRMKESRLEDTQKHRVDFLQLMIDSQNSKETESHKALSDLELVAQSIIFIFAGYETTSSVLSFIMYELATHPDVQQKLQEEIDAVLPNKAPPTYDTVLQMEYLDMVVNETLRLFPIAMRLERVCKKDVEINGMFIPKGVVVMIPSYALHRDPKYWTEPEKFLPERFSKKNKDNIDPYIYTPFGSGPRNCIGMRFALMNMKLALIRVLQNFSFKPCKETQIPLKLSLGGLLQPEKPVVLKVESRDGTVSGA
# How it was run: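 CYP3A4 activity was followed with a P450-Glo proluciferin substrate. Test compounds in DMSO were preincubated 10 min; NADPH regeneration then ran 1 h, and light output was read 20 min after detection reagent.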
# [12] = target: Cytochrome P450 2C19 (Homo sapiens) (UniProt P33261); test: Cytochrome P450 Family 2 Subfamily C Member 19 (CYP2C19) small molecule antagonists: luciferase reporter qHTS assay (AID 1671197); further: nearly all actives have a fitted effect of over 65% in size; further: potency means the concentration at half of the fitted maximal effect; on activity change, negative = inhibition: series mostly up to about 120 µM
# Cytochrome P450 2C19 (Homo sapiens), sequence (P33261 whole entry, looked up): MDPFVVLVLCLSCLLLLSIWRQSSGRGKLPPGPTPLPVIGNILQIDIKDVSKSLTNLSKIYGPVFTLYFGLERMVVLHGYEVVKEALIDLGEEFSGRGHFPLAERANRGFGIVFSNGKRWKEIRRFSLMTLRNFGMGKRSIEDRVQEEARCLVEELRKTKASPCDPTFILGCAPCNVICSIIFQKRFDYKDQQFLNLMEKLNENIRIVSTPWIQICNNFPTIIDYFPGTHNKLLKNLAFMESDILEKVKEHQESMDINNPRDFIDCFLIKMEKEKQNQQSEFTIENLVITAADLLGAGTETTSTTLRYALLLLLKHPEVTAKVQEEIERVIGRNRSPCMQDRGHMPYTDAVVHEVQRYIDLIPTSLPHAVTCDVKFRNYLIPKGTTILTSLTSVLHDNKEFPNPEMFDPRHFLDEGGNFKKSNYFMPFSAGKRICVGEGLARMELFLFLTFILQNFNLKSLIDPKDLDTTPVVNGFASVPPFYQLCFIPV
# How it was run: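 Light output is proportional to CYP2C19 activity: proluciferin substrate is converted to luciferin, then detected by a luciferin detection reagent that also stops the 1 h, 37C NADPH-driven reaction. Ketoconazole serves as positive control.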
# [13] = target: Nuclear receptor subfamily 1 group I member 2 (Rattus norvegicus) (UniProt Q9R1A7); test: Rat pregnane X receptor (rPXR) activation by small molecules, qHTS assay (AID 1346983); settings: rPXR luciferase reporter cells, One-Glo luminescence, 24 h; max activation: stronger effect = higher value; further: nearly all actives have a fitted effect of over 20% in size
# Nuclear receptor subfamily 1 group I member 2 (Rattus norvegicus), sequence (Q9R1A7 whole entry, looked up): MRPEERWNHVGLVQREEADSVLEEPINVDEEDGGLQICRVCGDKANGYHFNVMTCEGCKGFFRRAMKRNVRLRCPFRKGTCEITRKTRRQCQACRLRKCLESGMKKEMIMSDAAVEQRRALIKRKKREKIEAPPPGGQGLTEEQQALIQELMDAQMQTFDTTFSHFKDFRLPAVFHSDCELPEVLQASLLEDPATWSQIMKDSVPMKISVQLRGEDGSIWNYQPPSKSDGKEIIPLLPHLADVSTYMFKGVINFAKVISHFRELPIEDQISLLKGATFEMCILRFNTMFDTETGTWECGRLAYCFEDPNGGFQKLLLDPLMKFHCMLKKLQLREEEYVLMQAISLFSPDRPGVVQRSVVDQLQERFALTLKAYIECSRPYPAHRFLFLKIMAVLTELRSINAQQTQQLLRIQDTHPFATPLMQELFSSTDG
# How it was run: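 Cell-based rPXR luciferase reporter assay, 2,000 cells per well, rested 5hr at 37 C before compound addition in DMSO, then 24 hr at 37 C. One-Glo reagent was added and luminescence read after 30 min at room temperature.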
# [14] = target: Nuclear receptor subfamily 1 group I member 2 (Homo sapiens) (UniProt O75469); test: CYP3A4 induction through human pregnane X receptor (PXR) by small molecules, qHTS assay (AID 1346984); further: nearly all actives have a fitted effect of over 40% in size; further: potency means the concentration at half of the fitted maximal effect
# How it was run: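 Induction measured in HepG2-based DPX-2 cells co-expressing human PXR and a CYP3A4 promoter-driven luciferase. After a 24-hour compound exposure, cells received CYP3A4 luciferin substrate at 3uM final for 3 hours, and light output was then recorded.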
# [15] = target: Nuclear receptor subfamily 1 group I member 2 (Homo sapiens) (UniProt O75469); test: Human pregnane X receptor (PXR) activation by small molecules, qHTS assay (AID 1346985); further: nearly all actives have a fitted effect of over 40% in size
# How it was run: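 DPX-2 cells (HepG2 co-transfected with a PXR response element and a CYP3A4-promoter luciferase construct) were seeded at 2,000 per well, rested 5 hr at 37C, then exposed to DMSO-dissolved compounds for 24 hr. Activation was read as luciferase luminescence.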
smiles,measurement,setting,value
COC(=O)c1ccc2cc(C(=O)OC)ccc2c1,"activity change, negative = cytotoxicity",[1],6.1% [at 19 µM]
same,caspase activation,[2],-5.84% [at 19 µM]
same,"activity change, negative = cytotoxicity",[3],6.59% [at 19 µM]
same,caspase-3/7 activation,[4],-2.42% [at 19 µM]
same,"activity change, negative = cytotoxicity",[5],-0.603% [at 19 µM]
same,activation,[6],19.9% [at 19 µM]
same,"activity change, negative = inhibition",[7],-8.11% [at 23.6 µM]
same,Potency,[8],inactive
same,Potency,[9],2.58 µM (active)
same,"activity change, negative = inhibition",[10],9.84% [at 15.8 µM]
same,"activity change, negative = inhibition",[11],16.2% [at 23.6 µM]
CCCc1c2oc(C(=O)O)cc(=O)c2cc2c(=O)cc(C(=O)O)n(CC)c12,Potency,[1],inactive
same,Potency,[2],inactive
same,Potency,[3],inactive
same,outcome,[4],inactive
same,Potency,[5],inactive
same,Potency,[6],inactive
same,Potency,[7],inactive
same,Potency,[12],inactive
same,Potency,[8],inactive
same,Potency,[9],inactive
same,Potency,[10],inactive
same,Potency,[11],inactive
CC(C)(C)c1ccc(OC(=O)c2ccccc2O)cc1,Potency,[1],inactive
same,Potency,[2],inactive
same,Potency,[3],inactive
same,outcome,[4],inactive
same,Potency,[5],inactive
same,Potency,[7],inactive
same,Potency,[12],inactive
same,Potency,[8],31.7 µM (active)
same,Potency,[9],39.9 µM (active)
same,Potency,[10],inactive
same,Potency,[11],inactive
CCc1cc2cc(OC)c(OC)cc2c(Cc2ccccc2)n1,Potency,[1],inactive
same,Potency,[2],inactive
same,outcome,[4],inactive
same,Potency,[6],13.3 µM (active)
same,Potency,[12],17.4 µM (active)
same,Potency,[9],6.45 µM (active)
CCOC(=O)C(Br)c1ccccc1 (stereo not given),Potency,[1],inactive
same,Potency,[2],inactive
same,Potency,[3],inactive
same,outcome,[4],inactive
same,Potency,[5],inactive
same,Potency,[6],inactive
same,Potency,[7],inactive
same,Potency,[8],79.6 µM (active)
same,Potency,[10],inactive
same,Potency,[11],inactive
CN1C(=O)CC(c2ccccc2)C1=O (stereo not given),Potency,[1],inactive
same,Potency,[2],inactive
same,Potency,[3],inactive
same,outcome,[4],inactive
same,Potency,[5],inactive
same,max activation,[13],-2.73%
same,Potency,[7],inactive
same,Potency,[12],inactive
same,Potency,[9],inactive
same,Potency,[10],inactive
Nc1cccc(S(=O)(=O)O)c1,Potency,[1],inactive
same,Potency,[2],inactive
same,Potency,[3],inactive
same,outcome,[4],inactive
same,Potency,[5],inactive
same,Potency,[6],inactive
same,Potency,[7],71.2 µM (active)
same,Potency,[12],inactive
same,Potency,[9],inactive
same,Potency,[10],inactive
same,Potency,[11],inactive
CCN(O)CC,Potency,[1],30 µM (active)
same,Potency,[2],inactive
same,Potency,[3],26.7 µM (active)
same,outcome,[4],inactive
same,Potency,[5],inactive
same,Potency,[6],59.8 µM (active)
same,Potency,[7],inactive
same,Potency,[12],inactive
same,Potency,[8],inactive
same,Potency,[9],inactive
same,Potency,[11],inactive
CCCCCCCCCCCCOCCOS(=O)(=O)O,Potency,[1],inactive
same,Potency,[2],inactive
same,outcome,[4],inactive
same,Potency,[5],inactive
same,Potency,[12],79.6 µM (active)
same,Potency,[8],71 µM (active)
same,Potency,[11],inactive
O=C(O)c1cccc(Cl)c1Cl,Potency,[1],inactive
same,Potency,[2],inactive
same,Potency,[3],inactive
same,outcome,[4],inactive
same,Potency,[5],inactive
same,Potency,[6],inactive
same,Potency,[12],inactive
same,Potency,[10],inactive
same,Potency,[11],inactive
O=C(Cl)c1cccc([N+](=O)[O-])c1,Potency,[1],inactive
same,Potency,[2],inactive
same,outcome,[4],inactive
same,Potency,[5],inactive
same,Potency,[6],inactive
same,Potency,[7],inactive
same,Potency,[8],inactive
same,Potency,[9],34.6 µM (active)
same,Potency,[10],inactive
same,Potency,[11],inactive
c1ccc(CN(CC2=NCCN2)c2ccccc2)cc1,Potency,[2],inactive
same,Potency,[3],inactive
same,outcome,[4],inactive
same,Potency,[5],inactive
same,Potency,[6],inactive
same,max activation,[13],-0.824%
same,Potency,[14],inactive
same,Potency,[15],inactive
same,Potency,[7],1.38 µM (active)
same,Potency,[9],inactive
same,Potency,[10],19 µM (active)
same,Potency,[11],inactive
CCOC(=O)COc1ccc2c(c1)CC(NCC(O)c1cccc(Cl)c1)CC2 (stereo not given),Potency,[2],48.9 µM (active)
same,outcome,[4],inactive
same,Potency,[6],inactive
same,Potency,[7],0.452 µM (active)
same,Potency,[12],45.2 µM (active)
same,Potency,[8],35.9 µM (active)
same,Potency,[9],inactive
same,Potency,[10],1.39 µM (active)
same,Potency,[11],inactive
CN1CCN(C2=Nc3ccccc3Oc3ccc(Cl)cc32)CC1,Potency,[2],inactive
same,outcome,[4],inactive
same,Potency,[6],23.7 µM (active)
same,max activation,[13],-1.38%
same,Potency,[14],1.26 µM (active)
same,Potency,[15],inactive
same,Potency,[7],4.9 µM (active)
same,Potency,[12],8.71 µM (active)
same,Potency,[9],inactive
same,Potency,[10],16.9 µM (active)
CC(C)C[C@H](NC(=O)OCC1c2ccccc2-c2ccccc21)C(=O)O,Potency,[2],inactive
same,Potency,[3],inactive
same,outcome,[4],inactive
same,Potency,[5],inactive
same,Potency,[10],inactive
O=C(O[C@@H](C(=O)O)[C@@H](OC(=O)c1ccccc1)C(=O)O)c1ccccc1,Potency,[1],inactive
same,Potency,[2],inactive
same,Potency,[3],inactive
same,outcome,[4],inactive
same,Potency,[5],inactive
same,Potency,[6],inactive
same,Potency,[7],40.6 µM (active)
same,Potency,[12],45.6 µM (active)
same,Potency,[8],inactive
same,Potency,[9],72.2 µM (active)
same,Potency,[10],inactive
same,Potency,[11],inactive
C=Cc1ccccc1,Potency,[1],inactive
same,Potency,[2],inactive
same,Potency,[3],inactive
same,outcome,[4],inactive
same,Potency,[5],inactive
same,Potency,[6],inactive
same,Potency,[7],inactive
same,Potency,[12],inactive
same,Potency,[8],inactive
same,Potency,[9],inactive
same,Potency,[11],inactive
Cn1cnc2c(F)c(Nc3ccc(Br)cc3Cl)c(C(=O)NOCCO)cc21,Potency,[1],inactive
same,Potency,[2],inactive
same,Potency,[3],inactive
same,outcome,[4],inactive
same,Potency,[5],inactive
same,Potency,[6],inactive
same,Potency,[7],inactive
same,Potency,[12],8.71 µM (active)
same,Potency,[8],13.8 µM (active)
same,Potency,[10],inactive
CC(C)=CCC[C@](C)(O)[C@@H]1CC=C(C)CC1,Potency,[1],inactive
same,Potency,[2],inactive
same,outcome,[4],inactive
same,Potency,[5],inactive
same,Potency,[6],inactive
same,Potency,[12],5.03 µM (active)
same,Potency,[8],31.7 µM (active)
same,Potency,[9],39.9 µM (active)
